Assay [1] deals with Cytochrome P450 3A7 (Homo sapiens) (UniProt P24462). Kind of assay: Cytochrome P450 family 3 subfamily A member 7 (CYP3A7) small molecule antagonists: luciferase biochemical qHTS assay (AID 1963596). Further: nearly all actives have a fitted effect of over 40% in size. Further: potency means the concentration at half of the fitted maximal effect. The settings on record: P450-Glo CYP3A7 enzyme luminescence, 1 h; series mostly up to 57.4 µM. Summed up:
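P450-Glo luminescent assay: CYP3A7 enzyme converts a proluciferin substrate to luciferin, detected by luciferase reagent; light proportional to activity. Compounds in DMSO preincubated 10 min with enzyme-substrate mix at room temperature, then NADPH regeneration added for 1 h.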

A short description of assay [2]: Viability qHTS for spleen associated tyrosine kinase inhibitor (SYKi) drug resistant MV4-11 cells (AID 1963824). Further: nearly all actives have a fitted effect of over 35% in size. Further: potency means the concentration at half of the fitted maximal effect. To be noted: SYKi-resistant MV4-11 viability, CellTiter-Glo, 72 h; series mostly up to 45 µM. The gist of the method:
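SYK-inhibitor-resistant MV4-11 AML cells were seeded at 500 per well onto compound and cultured 72 hours (37 °C, 5% CO2). CellTiter-Glo was then added, and after 10 min at room temperature, luminescence gave viability.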
In general terms: Quantitative high-throughput screening tests each substance at several concentrations.

Assay [3] is described as follows: Viability qHTS for spleen associated tyrosine kinase inhibitor (SYKi) naive MV4-11 cells (AID 1963823). Further: nearly all actives have a fitted effect of over 40% in size. Further: potency means the concentration at half of the fitted maximal effect. To be noted: MV4-11 AML viability, CellTiter-Glo luminescence, 72 h; series mostly up to 45 µM. The gist of the method: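 In this viability screen, compounds acted on SYK inhibitor naive MV4-11 cells for three days (72 hr, 37 C). Remaining viable cells were measured by CellTiter-Glo luminescence following a 10 min room-temperature development.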

Assay [4] is described as follows: Cellular viability qHTS for adrenocortical cancer (ACC) cell line SW-13 (AID 1963989).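 Further: cells grown in serum-free medium with ITS supplement; on the % scale 0 is the no-effect control and ±100 the full control effect; nearly all actives have a fitted effect of over 65% in size.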 The settings on record: SW-13 ACC cells viability, CellTiter-Glo, 48 h; activity (max response): active compounds read low. Summed up: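 Viability was read as CellTiter-Glo luminescence after 48 h compound treatment (up to 46 uM final) of SW-13 cells grown serum-free; titration curves were fit with a four-parameter logistic model to give IC50 and efficacy.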

A short description of assay [5]: Cellular viability qHTS for adrenocortical cancer (ACC) cell line NCI-H295R (AID 1963990). Further: nearly all actives have a fitted effect of over 60% in size. Further: potency means the concentration at half of the fitted maximal effect. To be noted: CellTiter-Glo ATP luminescence, 48 h; series mostly up to 46.1 µM. Summed up: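 CellTiter-Glo ATP luminescence, read 48 h after compound addition, measured viability of NCI-H295R adrenocortical cells grown serum-free with ITS. Final concentrations spanned up to 46 uM. Data normalized to DMSO and doxorubicin, fitted for IC50 and maximal response.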

Results filed as inconclusive are left out. Activity calls are given as the source filed them. The call rests on the fitted dose curve; in most records, active means well fitted curve in the direction sought with a large enough effect; inconclusive means small, poorly fitted or top-dose-only effect, or another doubt; inactive means no such curve, though single readings can be large; an effect the other way counts as inactive or inconclusive.

Chain of Cytochrome P450 3A7 (Homo sapiens) (P24462 whole entry, looked up): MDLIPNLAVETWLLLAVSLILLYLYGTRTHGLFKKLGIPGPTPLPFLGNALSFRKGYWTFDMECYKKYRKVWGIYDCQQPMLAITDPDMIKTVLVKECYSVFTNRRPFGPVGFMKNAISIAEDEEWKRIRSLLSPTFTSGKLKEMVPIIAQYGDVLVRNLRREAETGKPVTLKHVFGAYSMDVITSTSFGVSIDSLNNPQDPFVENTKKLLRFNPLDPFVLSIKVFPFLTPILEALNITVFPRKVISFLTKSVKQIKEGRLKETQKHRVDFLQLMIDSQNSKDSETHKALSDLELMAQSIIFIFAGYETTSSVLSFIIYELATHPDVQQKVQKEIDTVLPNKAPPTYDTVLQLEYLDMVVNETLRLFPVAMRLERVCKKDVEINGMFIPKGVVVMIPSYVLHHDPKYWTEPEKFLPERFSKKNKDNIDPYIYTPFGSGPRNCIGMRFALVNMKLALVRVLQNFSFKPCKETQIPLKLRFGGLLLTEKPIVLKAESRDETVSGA

For `CC(C)CCC(=O)CC1c2ccccc2C(=O)N1c1ccc2ccc(Cl)nc2n1` (stereo not drawn), the Potency entry in assay [1] and in assay [2] was “inactive” throughout.
`Oc1ccc(Cl)c2cccnc12`: the Potency entry in assay [1], in assay [3] and in assay [5] was “inactive” throughout. Moreover, the activity (max response) in assay [4] is 4.85% (inactive).
For `COc1ccc(CN(CCN(C)C)c2ccccn2)cc1`, the Potency entry in assay [1] and in assay [5] was “inactive” throughout. Also, the Potency in assay [3] was 16.8 µM (active). In addition, the activity (max response) in assay [4] was 2.63% (inactive).
For the compound `COc1cc2c3cc1Oc1cc(ccc1O)C[C@@H]1c4c(cc(OC)c(O)c4Oc4ccc(cc4)C[C@@H]3N(C)CC2)CC[N+]1(C)C`, the Potency entry in assay [1], in assay [3] and in assay [5] was “inactive” each time. Besides, in assay [4], the activity (max response) is -1.9% (inactive).
Consider `CC(NC(CCc1ccccc1)C(=O)O)C(=O)N1C(=O)N(C)CC1C(=O)O` (stereo not drawn), for which the Potency result in assay [1], in assay [3] and in assay [5] was “inactive” throughout. Besides, the activity (max response) in assay [4] was 6.3% (inactive).
Consider `CN1C(=O)CC(c2ccccc2)C1=O` (stereo not drawn), for which the Potency entry in assay [1], in assay [3] and in assay [5] was “inactive” throughout. For the same compound, in assay [4], the activity (max response) is 5.01% (inactive).
Consider `CN(C)[C@@H]1C(=O)C(C(N)=O)=C(O)[C@@]2(O)C(=O)C3=C(O)c4c(O)cccc4C[C@H]3C[C@@H]12`, for which the Potency entry in assay [1], in assay [3] and in assay [5] was “inactive” throughout.
For the compound `CC(=O)OCC(=O)NCCCOc1cccc(CN2CCCCC2)c1`, the Potency entry in assay [1], in assay [3] and in assay [5] was “inactive” throughout. Further, the activity (max response) in assay [4] was 3.89% (inactive).
Consider `C[C@@H](c1ncncc1F)C(O)(Cn1cncn1)c1ccc(F)cc1F` (stereo partly drawn), for which the Potency result in assay [1], in assay [3] and in assay [5] was “inactive” each time. The activity (max response) in assay [4] is 2.11% (inactive).
For the compound `CC(C)c1cc2c(cc1S(=O)(=O)O)[C@@]1(C)CCC[C@@](C)(C(=O)O)[C@@H]1CC2`, the Potency entry in assay [1], in assay [3] and in assay [5] was “inactive” each time. Besides, the activity (max response) in assay [4] is 15.8% (inactive).
Regarding `CN1Cc2cc(C(=O)N3CCC(C4CCNCC4)CC3)ccc2N[C@@H](CC(=O)O)C1=O`, the Potency entry in assay [1], in assay [3] and in assay [5] was “inactive” in each case. Also, in assay [4], the activity (max response) was 10.2% (inactive).
For the compound `CC(=O)NCCCS(=O)(=O)O`, the Potency result in assay [1], in assay [3] and in assay [5] was “inactive” throughout. In addition, the activity (max response) in assay [4] is 5.88% (inactive).
In the case of `NC/C=C/C(=O)O`, the Potency entry in assay [1], in assay [3] and in assay [5] was “inactive” in each case. The activity (max response) in assay [4] is 8.43% (inactive).
`CCCN1CCC(c2cccc(S(C)(=O)=O)c2)CC1`: the Potency result in assay [1] and in assay [2] was “inactive” throughout.
In the case of `CCc1cc(Cl)c(OC)c(C(=O)NC[C@@H]2CCCN2CC)c1O`, the Potency entry in assay [1], in assay [3] and in assay [5] was “inactive” throughout. For the same compound, the activity (max response) in assay [4] was -13.7% (inactive).
For the compound `Nc1ccc(C(=O)Nc2ccccc2N)cc1`, the Potency in assay [1] is 17.4 µM (active); in assay [2], 7.5 µM (active).
As for `O=C(O)[C@H](O)c1ccccc1`, the Potency result in assay [1], in assay [3] and in assay [5] was “inactive” each time. Besides, the activity (max response) in assay [4] was 6.97% (inactive).
For `CC(C)(C)NC[C@H](O)COc1cccc2c1CCCC2=O`, the Potency entry in assay [1] and in assay [5] was “inactive” throughout. Moreover, the Potency in assay [3] was 11.9 µM (active). Moreover, the activity (max response) in assay [4] is -13.3% (inactive).
Take `Nc1ncnc2c1ncn2[C@@H]1O[C@H](COP(=O)(O)O)[C@@H](O)[C@H]1O`: the Potency entry in assay [1], in assay [3] and in assay [5] was “inactive” in each case. Moreover, the activity (max response) in assay [4] is 5.55% (inactive).
As to `CCn1c(=O)c(-c2ccn[nH]2)cc2c(C)nc(N)nc21`, in assay [1], the Potency entry was “inactive”. Moreover, the Potency was 1.46 µM (active) in assay [3] and 7.08 µM (active) in assay [5].
Consider `CCC(=O)N1CCOc2c(cc(-c3ccc(OC)c(OC)c3)cc2OC[C@H]2CCCN(C)C2)C1`, for which the Potency entry in assay [1] is “inactive”. Further, the Potency in assay [2] is 7.31 µM (active).
With `Nc1nc(=O)n([C@@H]2O[C@H](CO)[C@@H](O)[C@@H]2F)cc1I`, the Potency entry in assay [1], in assay [3] and in assay [5] was “inactive” each time. For the same compound, in assay [4], the activity (max response) was 8.37% (inactive).
For the compound `CCN1CCC[C@H]1CNC(=O)c1cc(S(N)(=O)=O)ccc1OC`, the Potency entry in assay [1], in assay [3] and in assay [5] was “inactive” in each case. Further, the activity (max response) in assay [4] is 6.63% (inactive).
As for `CC(C)(C)NCC(O)COc1cccc2c1CCCC2=O` (stereo not drawn), the Potency result in assay [1] and in assay [2] was “inactive” throughout.
As to `CCOc1cc(NC(C)=O)ccc1C(=O)OC`, the Potency result in assay [1], in assay [3] and in assay [5] was “inactive” each time. Further, in assay [4], the activity (max response) is 1.95% (inactive).
With `O=C(O)c1ccccn1`, the Potency result in assay [1], in assay [3] and in assay [5] was “inactive” in each case. In addition, in assay [4], the activity (max response) was 1.31% (inactive).
`NC(CO)(CO)CO`: the Potency entry in assay [1], in assay [3] and in assay [5] was “inactive” in each case. Moreover, the activity (max response) in assay [4] was 12.7% (inactive).
On to `OC[C@H]1O[C@@H]2O[C@H]3[C@H](O)[C@@H](O)[C@@H](O[C@H]4[C@H](O)[C@@H](O)[C@@H](O[C@H]5[C@H](O)[C@@H](O)[C@@H](O[C@H]6[C@H](O)[C@@H](O)[C@@H](O[C@H]7[C@H](O)[C@@H](O)[C@@H](O[C@H]8[C@H](O)[C@@H](O)[C@@H](O[C@H]1[C@H](O)[C@H]2O)O[C@@H]8CO)O[C@@H]7CO)O[C@@H]6CO)O[C@@H]5CO)O[C@@H]4CO)O[C@@H]3CO`, for which the Potency result in assay [1], in assay [3] and in assay [5] was “inactive” throughout. In addition, the activity (max response) in assay [4] is -1.71% (inactive).
In the case of `CCCCC(O)/C=C(C)/C=C/C=C/C(=O)N1CCCC1=O` (stereo not drawn), the Potency entry in assay [1], in assay [3] and in assay [5] was “inactive” each time. The activity (max response) in assay [4] was 10.5% (inactive).
For `COCCc1ccccn1`, the Potency entry in assay [1] and in assay [5] was “inactive” each time. Also, the Potency in assay [3] was 0.075 µM (active). For the same compound, in assay [4], the activity (max response) was -6% (inactive).

Source of the values: PubChem BioAssay (NCATS).
